Compound activity deposited in PubChem by National Center for Advancing Translational Sciences (NCATS).
Shown are actives, neighbours in structure and some others; about 9% of the full set was active somewhere.
BAZ2B inh = qHTS Assay for Inhibitors of BAZ2B | Bromodomain adjacent to zinc finger domain protein 2B (Homo sapiens), Q9UIF8 | AlphaScreen BAZ2B-H3K14Ac peptide displacement | Potency, µM (doses to about 114 µM), hits mostly inhibitors | 360,000 compounds, 4.4% hits | AID 504333, 2011; further: nearly all actives have a fitted effect of over 60% in size
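BAZ2B 50 nM plus b-H3(5-23)K14Ac 50 nM, PBS pH 7.4/0.01% Tween-20, 30 min RT; compound added (max 110 uM), 30 min RT; streptavidin donor/Ni-chelate acceptor beads 10 ug/mL final, 20 min dark; AlphaScreen read.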
G9a inh = qHTS Assay for Inhibitors of Histone Lysine Methyltransferase G9a; Histone-lysine N-methyltransferase EHMT2 (Homo sapiens), Q96KQ7; G9a H3K9 monomethylation, AlphaScreen, 2 h; Potency, µM (titrated, usually from 102 µM), hits mostly inhibitors; 350,000 compounds, 8.8% hits; AID 504332, 2011; further: nearly all actives have a fitted effect of over 75% in size
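Methyltransferase reactions run at room temperature for 2 h (20 nM enzyme, 500 nM biotin-H3K9 peptide, 20 uM SAM) after a 15 min compound preincubation; product detected by AlphaScreen beads and anti-H3K9me1 antibody.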
JMJD2A Tudor = qHTS Assay for Inhibitors of JMJD2A-Tudor Domain. AlphaScreen JMJD2A-Tudor / H3K4me3 peptide binding. Potency, µM (series often up to 114 µM), hits mostly inhibitors. 390,000 compounds, 4.4% hits. AID 504339, 2011; further: nearly all actives have a fitted effect of over 50% in size
PLK1 PBD inh = qHTS for Inhibitors of PLK1-PDB (polo-like kinase 1 - polo-box domain): Primary Screen; Serine/threonine-protein kinase PLK1 (Homo sapiens), P53350; Plk1 PBD binding of FITC phosphopeptide, fluorescence polarization; Potency, µM, actives largely listed as inhibitors; 360,000 compounds, 2.8% hits; further: series mostly up to about 57 µM; nearly all actives have a fitted effect of over 65% in size
HP1b chromo inh = HTS for Inhibitors of HP1-beta Chromodomain Interactions with Methylated Histone Tails | AlphaScreen HP1-beta / biotin-H3K9me3 peptide binding | 390,000 compounds, 0.56% hits | AID 540317, 2011 | Potency, µM (top dose mostly 114 µM), actives largely listed as inhibitors; further: nearly all actives have a fitted effect of over 70% in size
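HP1-beta protein (50 nM final) preincubated 30 min at room temperature with biotinylated H3(1-18)K9me3 peptide (50 nM) in PBS pH 7.4, 0.01% Tween-20, then compound added for 30 min. AlphaScreen streptavidin donor/nickel chelate acceptor beads (10 ug/mL final), 30 min dark, luminescence read.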
12-LOX inh = Primary qHTS assay for inhibitors of human arachidonate 12S-lipoxygenase (ALOX12): Round 2 | Potency, µM (titrated, usually from 108 µM), actives largely listed as inhibitors | AID 1671190, 2021 | 580,000 compounds, 1.1% hits | purified 12hLO, xylenol orange hydroperoxide absorbance
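Purified human 12hLO at 150 nM in 25 mM Hepes, 0.01% Triton X-100, pH 7.0, preincubated 15 min at room temperature with compound. Reaction started with 40 uM arachidonic acid, 30 min at room temperature. Hydroperoxide measured by Fe-xylenol orange, 573/405 nm absorbance ratio.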
A number is an active result; [ ] = dose if it differs, or a comment. The call rests on the fitted dose curve; in most records, active means well fitted curve in the direction sought with a large enough effect; inconclusive means small, poorly fitted or top-dose-only effect, or another doubt; inactive means no such curve, though single readings can be large; an effect the other way counts as inactive or inconclusive.

`COc1ccc(CNC(=O)N2CC3ON=C(c4ccccc4C)C3C2)cc1` (configuration not stated) gave 12-LOX inh inactive.
`COCCNC(=O)Cn1ncc2c(C)n(Cc3ccc(C)cc3)c(C)c2c1=O` gave BAZ2B inh inactive, G9a inh inactive, JMJD2A Tudor inactive, HP1b chromo inh inactive and 12-LOX inh inactive.
Screening CN(CCOc1ccc(Cl)cc1)Cc1cccc(S(=O)(=O)N(C)C)c1 returned BAZ2B inh inactive, G9a inh inactive, JMJD2A Tudor inactive, PLK1 PBD inh inactive, HP1b chromo inh inactive and 12-LOX inh inactive.
`COC(=O)CNC(=O)C1Nc2ccccc2C2C=CCC12` (configuration not stated) gave JMJD2A Tudor 56.2µM, PLK1 PBD inh inconclusive, HP1b chromo inh inactive and 12-LOX inh inactive.
For COC(=O)C1=C(C)N(Cc2ccco2)C(=O)N[C@H]1c1ccccc1 the results were BAZ2B inh inactive and G9a inh inconclusive.
Screening CSC1=NCCN1C(=O)c1ccc(S(=O)(=O)N(C)C)cc1 returned BAZ2B inh inactive, G9a inh inactive, JMJD2A Tudor inactive, PLK1 PBD inh 27µM, HP1b chromo inh inactive and 12-LOX inh inactive.
`COc1ccc(-n2nnnc2SCC(=O)NCCc2ccccc2)cc1OC` gave BAZ2B inh inconclusive, G9a inh 22µM, JMJD2A Tudor inactive, PLK1 PBD inh inactive, HP1b chromo inh inactive and 12-LOX inh inconclusive.
For CC1CCN(CCCCOc2cccc(C(C)C)c2)CC1 the results were BAZ2B inh inconclusive, G9a inh 39.8µM, JMJD2A Tudor 56.2µM, PLK1 PBD inh inactive, HP1b chromo inh inactive and 12-LOX inh inconclusive.
`COC(=O)c1cc(C(=O)Nc2cc(C)ccn2)cc([N+](=O)[O-])c1` gave BAZ2B inh inactive, G9a inh 50µM, JMJD2A Tudor inactive, PLK1 PBD inh inactive, HP1b chromo inh inactive and 12-LOX inh inactive.
For CCC(CC)=NNc1ccc([N+](=O)[O-])cc1[N+](=O)[O-] the results were BAZ2B inh inconclusive, G9a inh inactive, JMJD2A Tudor inactive, PLK1 PBD inh inactive, HP1b chromo inh inactive and 12-LOX inh inactive.
For Cc1cccc(C(C#N)c2nc3ccccc3nc2C(F)(F)F)c1 (configuration not stated) the results were JMJD2A Tudor inactive, PLK1 PBD inh inactive, HP1b chromo inh inactive and 12-LOX inh inactive.
COc1ccc(/C=C(\NC(=O)c2ccc(C)cc2)C(=O)NCCCn2ccnc2)cc1 was read as BAZ2B inh 50.1µM, G9a inh inactive, JMJD2A Tudor inactive, PLK1 PBD inh inactive, HP1b chromo inh inactive and 12-LOX inh inactive.
For O=C(C1=C(O)C(=O)N(CCN2CCOCC2)C1c1ccco1)c1cc2ccccc2o1 (configuration not stated) the results were BAZ2B inh inconclusive, G9a inh 32µM, JMJD2A Tudor inactive, PLK1 PBD inh inactive, HP1b chromo inh inactive and 12-LOX inh inactive.
For CN(C)C(=O)C1CN(C(=O)Nc2ccc(F)c(Cl)c2)CC12CCOCC2 (configuration not stated) the results were 12-LOX inh inactive.
Screening CCOc1ccc(NC(=S)NC(C)CCc2ccccc2)cc1 (configuration not stated) returned BAZ2B inh inconclusive, G9a inh inactive[12.7 µM], JMJD2A Tudor inactive, PLK1 PBD inh inactive, HP1b chromo inh inactive and 12-LOX inh inconclusive.
`CC(/C=C/c1ccco1)=N\NC(=O)COc1ccc(C)c(C)c1` gave BAZ2B inh inconclusive, G9a inh 40µM, JMJD2A Tudor inactive, PLK1 PBD inh inactive, HP1b chromo inh inactive and 12-LOX inh inactive.
`Cc1ccc(-c2nnc(SCc3ccc(C#N)cc3)n2Cc2ccco2)cc1` gave BAZ2B inh inactive, JMJD2A Tudor 79µM, PLK1 PBD inh inactive, HP1b chromo inh inactive and 12-LOX inh inactive.
Screening COc1cc(/C=C\C(=O)O)cc(S(=O)(=O)N2CCCCCC2)c1OC returned BAZ2B inh inactive, JMJD2A Tudor inactive, PLK1 PBD inh inactive, HP1b chromo inh inactive and 12-LOX inh inactive.
Screening O=C(NNc1cccc(Cl)n1)c1ccccc1CC[N+](=O)[O-] returned BAZ2B inh inactive, G9a inh inactive, JMJD2A Tudor 22µM, PLK1 PBD inh inconclusive, HP1b chromo inh inactive and 12-LOX inh inactive.
CN1C(=O)COC[C@@H]1[C@H](O)c1ccc(NC(=O)c2cccc(C#N)c2)cc1 was read as 12-LOX inh inactive.
For COc1ccc2oc(C(=O)NCC(c3ccco3)N(C)C)c(C)c2c1 (configuration not stated) the results were BAZ2B inh 50µM, G9a inh inconclusive, JMJD2A Tudor inactive, PLK1 PBD inh inactive, HP1b chromo inh inactive and 12-LOX inh inactive.
O=C(Cn1nc(-c2ccccc2)ccc1=O)N1CCc2ccccc2C1 was read as 12-LOX inh inactive.
For Cc1ccccc1NC(=S)c1nc2ccccc2[nH]1 the results were BAZ2B inh 11µM, G9a inh inactive, JMJD2A Tudor inconclusive, PLK1 PBD inh inactive, HP1b chromo inh inactive and 12-LOX inh inactive.
Cc1cnc(C(=O)N2CCc3c([nH]c4ccccc34)C2c2ccc(F)cc2)cn1 (configuration not stated) was read as BAZ2B inh 28.2µM, JMJD2A Tudor inconclusive, PLK1 PBD inh inactive, HP1b chromo inh inactive and 12-LOX inh inactive.
`CCS(=O)(=O)c1ccc2oc(Nc3ccccc3C)nc2c1` gave BAZ2B inh inactive, G9a inh inactive, JMJD2A Tudor inactive, PLK1 PBD inh inactive, HP1b chromo inh inactive and 12-LOX inh inactive.
Screening COc1cccc(C(=O)NNC(=O)c2cccnc2)c1 returned BAZ2B inh inactive, G9a inh inactive[12.7 µM], JMJD2A Tudor inactive, PLK1 PBD inh inactive, HP1b chromo inh inactive and 12-LOX inh inactive.
Screening CCc1cccc(C)c1Nc1c(-c2ccc(N(C)C)cc2)nc2cnccn12 returned BAZ2B inh 16µM, G9a inh 18µM, JMJD2A Tudor 40µM, HP1b chromo inh inconclusive and 12-LOX inh inactive.
Screening O=C(O)CCn1cnc2onc(-c3ccccc3Cl)c2c1=O returned BAZ2B inh 50.1µM, G9a inh inconclusive, JMJD2A Tudor 50.1µM, HP1b chromo inh inconclusive and 12-LOX inh inconclusive.
